Source: PubChem BioAssay (Tox21)
Values joined by “and” are separate entries in the source; they are usually repeats but may differ in a detail not shown here. Identical values can stand only once. Active and inactive are the calls of the source. Unless noted, calls follow the shape of the dose curve; as a rule, active = well fitted curve in the direction sought with a large enough effect in the repeat runs; inconclusive = weak or mixed curves; inactive = no such curve, though single readings can be large; an effect the other way counts as inactive or inconclusive.

Tests used:
[1] = qHTS assay to identify small molecule antagonists of the glucocorticoid receptor (GR) signaling pathway - cell viability counter screen (AID 720693); also: nearly all actives have a fitted effect of over 55% in size; also: potency is read from the fitted curve at half-maximal effect
[2] = qHTS assay for identifying genotoxic compounds that show differential cytotoxicity against isogenic chicken DT40 cell lines with known DNA damage response pathways - wild type cell line (AID 743012); also: nearly all actives have a fitted effect of over 60% in size; also: potency is read from the fitted curve at half-maximal effect
Summary of the method: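 300 wt DT40 cells/well; cpd (DMSO) pintool-transferred after ~0.5 h at 37 C/5% CO2; 40 h incubation; CellTiter-Glo added, 30 min RT; luminescence read.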

[3] = qHTS assay for identifying genotoxic compounds that show differential cytotoxicity against isogenic chicken DT40 cell lines with known DNA damage response pathways - Rev3 mutant cell line (AID 743014); also: nearly all actives have a fitted effect of over 55% in size; also: potency is read from the fitted curve at half-maximal effect
[4] = qHTS assay to identify small molecule antagonists of the androgen receptor (AR) signaling pathway - cell viability counter screen (AID 743033; also: % is scaled to controls: 0 for no effect and ±100 for the full control effect; nearly all actives have a fitted effect of over 45% in size)
[5] = biological target: Androgen receptor (Homo sapiens) (UniProt P10275); assay: qHTS assay to identify small molecule agonists of the androgen receptor (AR) signaling pathway (AID 743036; active = well fitted activation curve with a large enough effect in the signal ratio in the repeat runs, with a control signal flat, not every such curve was filed as active; inconclusive = weak or mixed curves, or effect the other way; inactive = no such curve, though single readings can be large or run the other way; the % refers to the signal ratio; also: potency is read from the fitted curve at half-maximal effect)
Sequence of Androgen receptor (Homo sapiens) (P10275 whole entry, looked up): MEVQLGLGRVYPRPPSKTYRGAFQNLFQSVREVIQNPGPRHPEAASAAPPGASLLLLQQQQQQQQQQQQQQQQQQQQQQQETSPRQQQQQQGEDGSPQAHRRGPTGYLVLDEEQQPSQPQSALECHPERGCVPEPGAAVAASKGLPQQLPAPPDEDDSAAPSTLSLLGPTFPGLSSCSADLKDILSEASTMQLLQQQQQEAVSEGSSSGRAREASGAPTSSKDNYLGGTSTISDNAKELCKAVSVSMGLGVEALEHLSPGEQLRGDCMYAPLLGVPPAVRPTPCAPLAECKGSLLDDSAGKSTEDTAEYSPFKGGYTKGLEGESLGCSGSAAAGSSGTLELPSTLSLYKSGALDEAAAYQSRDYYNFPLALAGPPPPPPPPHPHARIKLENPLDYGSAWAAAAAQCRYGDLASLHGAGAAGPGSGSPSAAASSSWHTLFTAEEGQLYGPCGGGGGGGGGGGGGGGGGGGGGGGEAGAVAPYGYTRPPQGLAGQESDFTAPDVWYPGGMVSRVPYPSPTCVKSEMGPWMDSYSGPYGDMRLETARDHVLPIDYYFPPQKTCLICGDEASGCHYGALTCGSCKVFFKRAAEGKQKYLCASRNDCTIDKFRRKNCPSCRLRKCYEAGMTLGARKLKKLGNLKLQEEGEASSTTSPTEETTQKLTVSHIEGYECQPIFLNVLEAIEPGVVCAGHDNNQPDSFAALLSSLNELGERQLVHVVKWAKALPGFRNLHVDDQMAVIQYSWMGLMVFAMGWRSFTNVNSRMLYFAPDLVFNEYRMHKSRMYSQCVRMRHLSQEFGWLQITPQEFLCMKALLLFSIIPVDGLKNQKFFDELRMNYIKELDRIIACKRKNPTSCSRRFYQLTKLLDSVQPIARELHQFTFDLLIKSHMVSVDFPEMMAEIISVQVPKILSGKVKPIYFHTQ
Summary of the method: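 Agonist activity was scored by beta-lactamase reporter fluorescence in stably transfected HEK293 cells exposed to compounds for 16 h at 37C and 5% CO2. Substrate loading took 2 h at room temperature.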

[6] = biological target: Androgen receptor (Homo sapiens) (UniProt P10275); assay: qHTS assay to identify small molecule agonists of the androgen receptor (AR) signaling pathway using the MDA cell line (AID 743040; also: potency is read from the fitted curve at half-maximal effect; nearly all actives have a fitted effect of over 20% in size)
Summary of the method: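 Luciferase agonist assay: 16 h compound exposure at 37C without CO2 in MDA-kb2 AR-luc cells, whose MMTV promoter responds to both AR and GR. Luminescence measured after 30 min room-temperature incubation with ONE-Glo.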

[7] = qHTS assay to identify small molecule antagonists of the androgen receptor (AR) signaling pathway using the MDA cell line - cell viability counter screen (AID 743041; also: nearly all actives have a fitted effect of over 45% in size; also: potency is read from the fitted curve at half-maximal effect)
Summary of the method: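 Viability read by CellTiter-Fluor fluorescence in the same wells as the antagonist screen, added after 15.5 h of a 16 h, 37C exposure. Human breast carcinoma MDA-kb2 AR-luc cells, compounds co-dosed with agonist R1881.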

[8] = biological target: Androgen receptor (Homo sapiens) (UniProt P10275); assay: qHTS assay to identify small molecule antagonists of the androgen receptor (AR) signaling pathway using the MDA cell line (AID 743042; also: % is scaled to controls: 0 for no effect and ±100 for the full control effect; nearly all actives have a fitted effect of over 55% in size)
Summary of the method: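 Antagonist mode: compounds plus R1881 agonist added to MDA-kb2 AR-luc cells, incubated 16 h at 37C. Luciferase reporter luminescence quantified, with multiplexed CellTiter-Fluor readout for cell viability.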

[9] = qHTS assay to identify small molecule antagonists of the thyroid receptor (TR) signaling pathway (AID 743065); also: nearly all actives have a fitted effect of over 55% in size; also: potency is read from the fitted curve at half-maximal effect
Summary of the method: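 Antagonism measured as loss of luciferase signal in GH3 cells stably carrying a TRE-luciferase reporter, co-treated with compound and T3 (1 nM final) for 23.5 h at 37 C. Viability was read in the same well by CellTiter-Fluor.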

[10] = test system: thyroid hormone receptor (rat, GH3 cells); assay: qHTS assay to identify small molecule agonists of the thyroid receptor (TR) signaling pathway (AID 743066; calls by dose curve; also: % is scaled to controls: 0 for no effect and ±100 for the full control effect)
[11] = qHTS assay to identify small molecule antagonists of the estrogen receptor alpha (ER-alpha) signaling pathway - cell viability counter screen (AID 743074; calls by dose curve;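 also: HEK293 cells carrying ER-alpha-UAS-bla reporter stimulated with 17beta-estradiol; nearly all actives have a fitted effect of over 45% in size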; also: potency is read from the fitted curve at half-maximal effect)
[12] = biological target: Estrogen receptor (Homo sapiens) (UniProt P03372); assay: qHTS assay to identify small molecule agonists of the estrogen receptor alpha (ER-alpha) signaling pathway (AID 743075; calls by dose curve;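 also: HEK293 GripTite cells with ER-alpha and UAS-driven beta-lactamase reporter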; also: potency is read from the fitted curve at half-maximal effect; as to activation: % is scaled to controls: 0 for no effect and ±100 for the full control effect)
Sequence of Estrogen receptor (Homo sapiens) (P03372 whole entry, looked up): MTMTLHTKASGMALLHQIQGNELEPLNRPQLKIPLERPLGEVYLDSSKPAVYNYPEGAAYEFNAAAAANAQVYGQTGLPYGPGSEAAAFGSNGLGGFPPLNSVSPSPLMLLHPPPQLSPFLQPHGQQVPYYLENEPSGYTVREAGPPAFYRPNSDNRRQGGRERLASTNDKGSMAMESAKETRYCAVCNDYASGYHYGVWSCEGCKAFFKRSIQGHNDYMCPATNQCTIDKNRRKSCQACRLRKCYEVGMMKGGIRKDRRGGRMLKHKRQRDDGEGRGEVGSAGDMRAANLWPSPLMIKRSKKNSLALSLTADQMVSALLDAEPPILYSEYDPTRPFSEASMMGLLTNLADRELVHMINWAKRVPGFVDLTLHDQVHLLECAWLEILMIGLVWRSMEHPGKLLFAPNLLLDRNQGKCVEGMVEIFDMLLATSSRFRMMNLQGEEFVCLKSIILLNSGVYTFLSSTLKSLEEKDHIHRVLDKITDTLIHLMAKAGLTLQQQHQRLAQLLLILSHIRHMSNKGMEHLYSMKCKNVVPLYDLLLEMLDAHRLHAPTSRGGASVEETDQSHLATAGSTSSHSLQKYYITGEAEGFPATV

[13] = biological target: Estrogen receptor (Homo sapiens) (UniProt P03372); assay: qHTS assay to identify small molecule agonists of the estrogen receptor alpha (ER-alpha) signaling pathway using the BG1 cell line (AID 743079); conditions: BG1Luc4E2 cells, ERE-luciferase agonist, 22 h; activation: at 70.3 µM (top of the series); also: nearly all actives have a fitted effect of over 20% in size; also: potency is read from the fitted curve at half-maximal effect; as to activation: % is scaled to controls: 0 for no effect and ±100 for the full control effect
[14] = qHTS assay to identify small molecule antagonists of the estrogen receptor alpha (ER-alpha) signaling pathway using the BG1 cell line - cell viability counter screen (AID 743081);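 also: compound given together with 17beta-estradiol as the ER stimulus; nearly all actives have a fitted effect of over 45% in size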; also: potency is read from the fitted curve at half-maximal effect
[15] = biological target: Aromatase (Homo sapiens) (UniProt P11511); assay: qHTS assay to identify aromatase inhibitors (AID 743083); also: nearly all actives have a fitted effect of over 55% in size; also: potency is read from the fitted curve at half-maximal effect
Sequence of Aromatase (Homo sapiens) (P11511 whole entry, looked up): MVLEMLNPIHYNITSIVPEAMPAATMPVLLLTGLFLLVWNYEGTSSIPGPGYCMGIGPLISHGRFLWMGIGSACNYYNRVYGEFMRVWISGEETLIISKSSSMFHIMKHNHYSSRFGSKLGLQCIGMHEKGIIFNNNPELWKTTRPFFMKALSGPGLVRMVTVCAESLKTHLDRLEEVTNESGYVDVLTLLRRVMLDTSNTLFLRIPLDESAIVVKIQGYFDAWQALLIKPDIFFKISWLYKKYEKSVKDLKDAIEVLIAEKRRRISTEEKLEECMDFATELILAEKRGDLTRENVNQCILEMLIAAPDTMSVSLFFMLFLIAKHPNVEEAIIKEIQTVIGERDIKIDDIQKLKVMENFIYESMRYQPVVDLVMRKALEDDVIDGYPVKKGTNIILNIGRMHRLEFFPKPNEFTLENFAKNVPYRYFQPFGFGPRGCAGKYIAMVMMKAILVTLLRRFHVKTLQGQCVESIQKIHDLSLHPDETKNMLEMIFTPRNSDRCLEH

[16] = qHTS assay for identifying genotoxic compounds that show differential cytotoxicity against isogenic chicken DT40 cell lines with known DNA damage response pathways - Rad54/Ku70 mutant cell line (AID 743015); also: nearly all actives have a fitted effect of over 60% in size; also: potency is read from the fitted curve at half-maximal effect
[17] = biological target: Estrogen receptor (Homo sapiens) (UniProt P03372); assay: qHTS assay to identify small molecule antagonists of the estrogen receptor alpha (ER-alpha) signaling pathway (AID 743069; active = well fitted curve in the direction sought with a large enough effect in the signal ratio in the repeat runs, not every such curve was filed as active; inconclusive = weak or mixed curves, or effect the other way; inactive = no such curve, though single readings can be large or run the other way; the % refers to the signal ratio; also: potency is read from the fitted curve at half-maximal effect)
Summary of the method: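 Antagonist mode: compounds in DMSO were co-added with 17beta-estradiol to ER-alpha-bla HEK293 cells (2% charcoal-stripped serum) and left 18 h at 37C. Reporter inhibition was measured as FRET fluorescence after 2 h LiveBLAzer substrate at room temperature.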

[18] = qHTS assay to identify small molecule antagonists of the estrogen receptor alpha (ER-alpha) signaling pathway using the BG1 cell line (AID 743080; calls by dose curve;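 also: BG1 cells stimulated with 17beta-estradiol alongside compound; nearly all actives have a fitted effect of over 25% in size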; also: potency is read from the fitted curve at half-maximal effect)
Summary of the method: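 Readout is ONE-Glo luminescence, taken 30 min at room temperature after reagent addition, preceded by a CellTiter-Fluor viability read; BG1-Luc-4E2 cells had received compound and 17beta-estradiol for 21.5 h at 37 C.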

[19] = qHTS assay to identify small molecule antagonists of the thyroid receptor (TR) signaling pathway - cell viability counter screen (AID 743064); also: nearly all actives have a fitted effect of over 50% in size; also: potency is read from the fitted curve at half-maximal effect
Summary of the method: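 Same-well viability check: GH3.TRE-Luc cells stimulated with 1 nM T3 alongside test compound for 23.5 h, followed by CellTiter-Fluor fluorescence.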

C[C@]12CC[C@@H]3c4ccc(OC(=O)c5ccccc5)cc4CC[C@H]3[C@@H]1CC[C@@H]2O
inactive: Potency [1] | Potency [4] | Potency [7] | Potency [8] | Potency [9] | Potency [10] | Potency [11] | Potency [14] | Potency [15]
active: Potency [2] 2.98 µM | Potency [3] 9.44 µM | Potency [5] 3.38 µM | Potency [6] 1.33 µM | Potency [12] 0.0007 µM [inconclusive] | activation [13] 82.8%

CCC(=O)OCC(=O)[C@@]1(OC(=O)CC)[C@@H](C)C[C@H]2[C@@H]3CCC4=CC(=O)C=C[C@]4(C)[C@@]3(F)[C@@H](O)C[C@@]21C
inactive: Potency [1] | Potency [7] | Potency [11]
active: Potency [2] 13.3 µM | Potency [3] 29.8 µM | Potency [16] 23.7 µM | Potency [12] 23.9 µM [fluorescent] | Potency [15] 3.76 µM

CCCCCCCCCCCCCCCC(=O)OCC(COC(=O)CCCCCCCCCCCCCCC)OC(=O)CCCCCCCCCCCCCCC
inactive: Potency [1] | Potency [2] | Potency [3] | Potency [16] | Potency [7] | Potency [9] | Potency [10] | Potency [17] | Potency [11] | Potency [12] | Potency [18] | Potency [14] | Potency [15]

COC(=O)[C@H]1[C@H]2C[C@@H]3c4[nH]c5ccccc5c4CCN3C[C@H]2C[C@@H](OC(=O)c2cc(OC)c(OC)c(OC)c2)[C@@H]1OC
active: Potency [2] 1.06 µM and 11.9 µM | Potency [3] 1.68 µM and 21.1 µM | Potency [16] 1.68 µM and 26.6 µM | Potency [19] 26.6 µM | Potency [9] 2.11 µM and 21.1 µM | Potency [17] 2.39 µM [inconclusive] | Potency [18] 6.68 µM | Potency [15] 5.96 µM and 29.8 µM
inactive: Potency [1] | Potency [11] | Potency [12] | Potency [13] | Potency [14]

CCOc1ccc(N=C(C)Nc2ccc(OCC)cc2)cc1
inactive: Potency [1] | Potency [19] | Potency [9] | Potency [10] | Potency [17] | Potency [12] | Potency [13] | Potency [18] | Potency [15]
active: Potency [2] 23.7 µM | Potency [3] 23.7 µM | Potency [16] 23.7 µM

COc1ccc(C[C@H](N)C(=O)N[C@H]2[C@@H](O)[C@H](n3cnc4c(N(C)C)ncnc43)O[C@@H]2CO)cc1
active: Potency [1] 4.77 µM | Potency [2] 0.841 µM | Potency [3] 0.75 µM | Potency [7] 7.5 µM | Potency [19] 11.9 µM | Potency [9] 10.6 µM | Potency [17] 4.25 µM [inconclusive] | Potency [14] 21.1 µM | Potency [15] 11.9 µM
inactive: Potency [16] | Potency [11] | Potency [12]

CCCCCCC(=O)O[C@H]1CC[C@H]2[C@@H]3CCc4cc(O)ccc4[C@H]3CC[C@]12C
active: Potency [9] 21.1 µM | Potency [12] 0.0007 µM [inconclusive] | activation [13] 66.1%
inactive: Potency [1] | Potency [2] | Potency [3] | Potency [16] | Potency [7] | Potency [14] | Potency [15]

CC(C)CN(C[C@@H](OP(=O)(O)O)[C@H](Cc1ccccc1)NC(=O)O[C@H]1CCOC1)S(=O)(=O)c1ccc(N)cc1
inactive: Potency [1] | Potency [2] | Potency [3] | Potency [4] | Potency [7] | Potency [19] | Potency [9] | Potency [10] | Potency [17] | Potency [11] | Potency [12] | Potency [13] | Potency [18] | Potency [14] | Potency [15]

Clc1cc(Cl)c(OCC#CI)cc1Cl
inactive: Potency [1] | Potency [17] | Potency [11] | Potency [12] | Potency [14]
active: Potency [2] 1.68 µM | Potency [3] 2.98 µM | Potency [16] 2.66 µM | Potency [19] 7.5 µM | Potency [9] 6.68 µM | Potency [18] 33.5 µM | Potency [15] 16.8 µM

CC(=O)c1ccc2c(c1)N(CCCN1CCN(CCO)CC1)c1ccccc1S2
active: Potency [2] 13.3 µM | Potency [3] 26.6 µM | Potency [16] 21.1 µM | Potency [19] 13.3 µM | Potency [9] 13.3 µM
inactive: Potency [1] | Potency [7] | Potency [11] | Potency [18]

O=C(CCCN1CCC(C(=O)c2ccc(F)cc2)CC1)c1ccc(F)cc1
active: Potency [2] 8.41 µM | Potency [3] 3.76 µM | Potency [16] 7.5 µM
inactive: Potency [1] | Potency [7] | Potency [10] | Potency [17] | Potency [11] | Potency [12] | Potency [13] | Potency [18] | Potency [14] | Potency [15]

CN1CCN(CCCN2c3ccccc3Sc3ccccc32)CC1
active: Potency [2] 9.44 µM | Potency [3] 11.9 µM | Potency [16] 13.3 µM | Potency [19] 13.3 µM | Potency [9] 23.7 µM
inactive: Potency [1] | Potency [7] | Potency [11] | Potency [12] | Potency [13] | Potency [18]

CC1(C)N=C(N)N=C(N)N1c1ccc(Cl)cc1
inactive: Potency [1] | Potency [7] | Potency [19] | Potency [10] | Potency [12] | Potency [18] | Potency [14] | Potency [15]
active: Potency [2] 0.422 µM | Potency [3] 0.422 µM | Potency [16] 1.19 µM | Potency [11] 12 µM

CCC(=O)OCC(=O)[C@@]1(OC(=O)CC)[C@@H](C)C[C@H]2[C@@H]3CCC4=CC(=O)C=C[C@]4(C)[C@@]3(Cl)[C@@H](O)C[C@@]21C
active: Potency [2] 13.3 µM | Potency [3] 15 µM | Potency [6] 0.0094 µM | Potency [15] 2.66 µM
inactive: Potency [1] | Potency [4] | Potency [7] | Potency [8] | Potency [10] | Potency [17] | Potency [11] | Potency [13] | Potency [14]

CC[C@@]1(O)C[C@H](O[C@H]2C[C@H](N(C)C)[C@H](O[C@H]3C[C@H](O)[C@H](O[C@H]4CCC(=O)[C@H](C)O4)[C@H](C)O3)[C@H](C)O2)c2c(cc3c(c2O)C(=O)c2c(O)cccc2C3=O)[C@H]1C(=O)OC
active: Potency [1] 2.39 µM | Potency [2] 0.0531 µM | Potency [3] 0.0531 µM | Potency [16] 0.0422 µM | Potency [17] 6.01 µM [inconclusive] | Potency [13] 2.98 µM | Potency [15] 2.66 µM
inactive: Potency [11]
